Laboratory results as given in PubChem BioAssay (Tox21).
Records with an inconclusive call do not appear. A call without a number means that no potency is given here. Active and inactive are the calls of the source. Calls follow the shape of the dose curve; as a rule, active = well fitted inhibition curve with a large enough effect in the repeat runs; inconclusive = weak or mixed curves; inactive = no such curve, though single readings can be large or run the other way.

molecular target: Cytochrome P450 2D6 (Homo sapiens) (UniProt P10635); experiment: Cytochrome P450 Family 2 Subfamily D Member 6 (CYP2D6) small molecule antagonists: luciferase reporter qHTS assay (AID 1671196); conditions: P450-Glo CYP2D6 enzyme assay, luciferin luminescence, 1 h; series mostly up to 115 µM; also: nearly all actives have a fitted effect of over 50% in size
Excerpt: U.S. Tox21 Program National Center for Advancing Translational Sciences [NCATS] U.S. Environmental Protection Agency [EPA] National Institutes of Environmental Health Sciences [NIEHS] National Toxicology Program [NTP] U.S. Food and Drug Administration [FDA] Tox21 Assay Overview: Cytochrome P450 (CYP) enzymes are membrane-bound hemeproteins that play a key role in metabolism of drugs and xenobiotics. Evaluation of the effect of chemicals on CYP isozymes is useful to minimize the adverse drug reactions and toxicities in drug development process. Tox21 chemicals were tested for their effect on CYP enzyme activities by using P450-Glo (TM) screening systems (Promega Corporation, Madison, WI). These systems provide a luminescent method containing proluciferin substrates and are converted to luciferin products by CYP isozymes. The luciferin products formed are detected with a luciferin detection reagent, and the amount of light produced is proportional to CYP activity. P450-Glo (TM) CYP2D6 screening system (Catalog. No. V9890) was used to detect the compounds that interfere in CYP2D6 activity.
Tox21 Assay Protocol Summary: Two ul of enzyme-substrate mix was dispensed into medium binding white/solid 1536-well plates (Greiner Bio-One North America Inc., Monroe, NC) using a BioRaptr Flying Reagent Dispenser (FRD, Beckman Coulter, Brea, CA). […] The assay plates were incubated at room temperature for 10 min. Then 2 ul of NADPH regeneration solution was added to each well of the assay plates using an FRD and incubated at room temperature for 1 h. The reaction was stopped by adding 4 ul of detection reagent using an FRD and after 20 min incubation at room temperature the luminescence signal was measured using a ViewLux plate reader (Perkin Elmer, Shelton, CT). Data were expressed as relative luminescence units.
Potency is read from the fitted curve at half-maximal effect.

Sequence of Cytochrome P450 2D6 (Homo sapiens) (P10635 whole entry, looked up): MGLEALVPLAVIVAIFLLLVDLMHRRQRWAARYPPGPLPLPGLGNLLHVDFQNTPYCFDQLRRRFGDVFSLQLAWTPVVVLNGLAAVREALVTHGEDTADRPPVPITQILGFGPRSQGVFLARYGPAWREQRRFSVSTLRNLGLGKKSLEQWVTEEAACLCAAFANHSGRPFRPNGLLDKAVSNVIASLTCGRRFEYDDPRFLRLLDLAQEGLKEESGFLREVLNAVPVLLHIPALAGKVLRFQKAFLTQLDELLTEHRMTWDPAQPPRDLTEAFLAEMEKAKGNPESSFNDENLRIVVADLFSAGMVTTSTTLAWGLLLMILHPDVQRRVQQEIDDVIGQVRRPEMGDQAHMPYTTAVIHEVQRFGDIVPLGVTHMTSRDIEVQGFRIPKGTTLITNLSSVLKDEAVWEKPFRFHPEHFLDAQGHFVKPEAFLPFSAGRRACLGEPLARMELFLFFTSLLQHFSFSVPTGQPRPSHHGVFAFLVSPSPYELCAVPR

Compound | Potency
O=C(O)C1CCC1 | inactive
Cc1ccc(Nc2ccc(O)c3c2C(=O)c2ccccc2C3=O)cc1 | inactive
CC(C)CCOC(=O)CC(C)C | inactive
O=[N+]([O-])c1ccc(Oc2ccc([N+](=O)[O-])cc2)cc1 | inactive
NC(=O)CCCCC1CCSS1 (stereo not given) | inactive
CC(C)(C)OC(=O)N1C[C@@H](F)C[C@H]1C(=O)O | inactive
CC(C)[N+](C)(C)CC(O)COc1cccc2ccccc12 (stereo not given) | 4.36 µM (active)
CCC(=O)/C=C/c1ccc(OC)cc1 | inactive
COC(=O)CCCC(=O)O | inactive
CC12CCC(CC1=O)C2(C)C (stereo not given) | inactive
C=C(C)C1CC=C(C)C(O)C1 (stereo not given) | inactive
Nc1cc(C(Cl)=C(Cl)Cl)c(S(N)(=O)=O)cc1S(N)(=O)=O | inactive
CCCCCCCCCCCCCCC | inactive
C=C(C)[C@H]1CC=C(C)CC1 | 35.6 µM (active)
CNC(=O)c1c(I)c(NC(=O)CCCCC(=O)Nc2c(I)c(C(=O)O)c(I)c(C(=O)NC)c2I)c(I)c(C(=O)O)c1I | inactive
CCCOc1ccccc1-c1nc2n[nH]nc2c(=O)[nH]1 | inactive
Nc1ncnc2c1ncn2Cc1c(F)cccc1Cl | inactive
CC(C=O)Cc1ccc(C(C)C)cc1 (stereo not given) | inactive
OCc1ccccn1 | inactive
CCCCCCOC(=O)CC(CC(=O)OCCCCCC)(OC(=O)CCC)C(=O)OCCCCCC | inactive

Compound | Potency
CCN(CC)S(=O)(=O)c1ccc(C(=O)O)cc1 | 38.9 µM (active)
C[C@H]1O[C@@H](n2cc(F)c(=O)[nH]c2=O)[C@H](O)[C@@H]1O | inactive
CC(=O)N[C@@H](CCC(N)=O)C(=O)O | inactive
O=C1CC2(CCCC2)CC(=O)N1 | inactive
O=Cc1ccccc1[N+](=O)[O-] | inactive
CCO[Si](CCCN=C=O)(OCC)OCC | inactive
COC(=O)CCCCCCCCC(=O)OC | inactive
C=CCOc1nc(OCC=C)nc(OCC=C)n1 | 39.9 µM (active)
Fc1ccccc1-c1ccccc1 | inactive
Cc1cc(C)cc(OCC2CNC(=O)O2)c1 (stereo not given) | inactive
COCc1ccc(COC)cc1 | inactive
O=C(O)C(O)[C@H](O)[C@@H](O)[C@H](O)[C@H](O)CO (stereo not given in full) | 64 µM (active)
O=C(CCOCCOCCOCCOCCC(=O)Nc1c(I)cc(I)c(C(=O)O)c1I)Nc1c(I)cc(I)c(C(=O)O)c1I | inactive
C#CC(O)CCCCC (stereo not given) | inactive
O=C1OC(=O)c2cc([N+](=O)[O-])ccc21 | 35.5 µM (active)
NC(=O)c1c(Cl)cccc1Cl | 31.7 µM (active)
CC(C)CCCC(C)NCCC(C)C (stereo not given) | 1.23 µM (active)
COC(=O)C1=C(C)NC(C)=C(C(=O)OCC(C)=O)C1c1ccccc1[N+](=O)[O-] (stereo not given) | inactive
O=[N+]([O-])c1ccc(CCO)cc1 | inactive
CO[Si](OC)(OC)OC | inactive
